High-throughput results deposited in PubChem BioAssay by several laboratories.
Shn3 3UTR inh – Schnurri-3 reporter inhibition in Clone20 osteoblasts. Clone20 osteoblast Shn3 3'UTR firefly luciferase, 24 h. inhibition, % at 12.5 µM. 0.52% of 360,000 active. AID 588674;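 active = mean inhibition of at least 75% with every replicate also reaching 75%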
TRPM1 prom inh – MITF TRPM1 promoter inhibition in SK-MEL-5 cells. 0.83% of 330,000 active. inhibition, % at 12.5 µM. SK-MEL-5 TRPM1 promoter luciferase, 24 h. AID 488899;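 active = mean inhibition across replicates of 60% or more, whatever share of single replicates reaches that level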
EBV LMP1 NFkB – Epstein-Barr LMP1 NF-kappaB reporter inhibition; LMP1-induced NF-kappaB luciferase reporter cells, luminescence; inhibition, % at 12.5 µM; 0.69% of 350,000 active; in the data active = inhibition above about 41%
KKLEB tox – CF airway cell cytotoxicity counter-screen; activity change (cytotoxicity), % at 5 µM; AID 602141; KKLEB CF airway cells viability, ATPlite luminescence, overnight; hits give low values; cells stimulated with P. aeruginosa culture filtrate; 0.36% of 360,000 active;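 active = corrected activity change at or below -50% at 5 µM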
Peg3 promoter – Peg3 promoter activity inhibition; HeLa PEG-Prom luciferase reporter, luminescence, overnight; inhibition, % at 20 µM; 1.7% of 360,000 active;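 active = inhibition of at least 50% at 20 µM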
CF NFkB block – blocks PAF-induced NF-kB reporter in cystic fibrosis cells | KKLEB NF-kB-GFP reporter, GFP fluorescence overnight | inhibition, % at 5 µM | 0.86% of 360,000 active;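 active = at least 50% inhibition at 5 µM, scaled per plate between neutral and stimulator controls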;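 note: PAF is a Pseudomonas aeruginosa culture filtrate used as stimulus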
Hits are given with their value; - = inactive; . = no result given. Only some compounds are listed: those with a hit (about 2.9% of all), similar ones and a draw of the others.

SMILES	Shn3 3UTR inh	TRPM1 prom inh	EBV LMP1 NFkB	KKLEB tox	Peg3 promoter	CF NFkB block
Cc1ccccc1NC(=O)c1c([N+](=O)[O-])c(C(C)(C)C)nn1C	-	-	55.3	-	-	-
Cc1ccc(NC(=O)CCC(=O)N/N=C/c2ccc([N+](=O)[O-])o2)cc1C	.	79	-	-	-	-
COc1ccc(NC(=O)c2oc3ccccc3c2NC(=O)c2ccc(OC)c(OC)c2)c(OC)c1	-	-	-	-	-	-
Cn1c2nc(=O)n(-c3ccccc3)c(=O)c-2nc2c1CCCC2	-	.	-	-	-	-
CSc1nc(C)cc(C)c1C#N	-	-	93.6	-	-	-
CCCNC(=O)c1cc(C2CCCCN2C(=O)c2cc(OC)c(C)c(OC)c2)on1 (centres undefined)	-	.	.	-	-	-
CCCN(CC1CC1)c1nc(C)nc(Nc2c(Cl)cc(Cl)cc2Cl)c1Cl	-	-	78	-	-	-
CC(=O)c1c(C)[nH]c(C(=O)COC(=O)CN2C(=O)C3CCCCC3C2=O)c1C (centres undefined)	-	-	-	-	-	-
COc1ccc(Cc2nn3c(-c4ccccc4Br)nnc3s2)cc1	-	-	-	-	-	52.8
C(=Cc1nc2ccccc2o1)c1ccc2c(c1)OCO2	-	.	45	-	-	-
CCc1ccc(NC(=O)COC(=O)C2(c3ccc(Cl)cc3)CCCC2)cc1	-	-	60.5	-	-	-
Cc1ccc(-c2[nH]ncc2/C=N/n2c(COc3ccccc3)nc3ccccc3c2=O)cc1	-	-	-	-	52	-
CCc1ccc(S(=O)(=O)/N=C2\C=C(Nc3ccc(C(=O)O)cc3)C(=O)c3ccccc32)cc1	-	-	-	-	-	90
COc1ccc(NC(=O)c2oc3ccccc3c2NC(=O)COc2ccccc2OC)c(OC)c1	-	-	-	-54	-	54
COc1cccc(NC(=O)N2CCN(c3nc(-c4cccc(OC)c4)cs3)CC2)c1	-	-	-	-	51	-
CCNc1ccc(Br)cc(C(=O)/C=C/c2ccc(Cl)cc2Cl)c1=O	-	-	48.6	-	-	-
Cc1cc2c(SCC(=O)Nc3cccc(O)c3)ncnc2s1	-	-	-	-	-	-
C(=C\CSc1nnnn1-c1ccccc1)/CSc1nnnn1-c1ccccc1	-	-	-	-	-	-
COc1ccccc1N1CCN(Cc2ccc(OC)c(OC)c2OC)CC1	-	-	-	-	-	-
NC1=C(Cl)C(=O)c2ccc(S(N)(=O)=O)cc2C1=O	98	96	88	-95	110	89
Cc1cccc(C(=O)NCCN2CCN(c3ccccc3)CC2)c1	-	-	-	-	-	-
CNc1cncc(-c2ccc(F)c(F)c2)n1	-	.	.	-	-	-
C[C@H]1CN([C@@H](C)CO)S(=O)(=O)c2ccc(Br)cc2O[C@H]1CN(C)C(=O)Cc1ccccn1	-	.	-	-	-	-
CCOc1ccccc1N(CC(=O)N1CCCC1)S(C)(=O)=O	-	-	48.7	-	-	-
COc1cc(/C=C(/C#N)C(=O)Nc2ccc(C)cc2)ccc1Oc1nc(Cl)ncc1F	-	-	-	-	51	-
SMILES	Shn3 3UTR inh	TRPM1 prom inh	EBV LMP1 NFkB	KKLEB tox	Peg3 promoter	CF NFkB block
COC(=O)[C@H](CC(C)C)NC(=O)/C=C/[C@H]1O[C@@H](n2ccc(=O)[nH]c2=O)[C@H](O)[C@@H]1O	-	.	.	-	-	-
O=C1c2cc([N+](=O)[O-])ccc2-c2cc(Cl)c(NC(=O)C(F)(F)F)cc21	-	-	-	-	-	-
Oc1ccc(C[C@@H]2CNC(=S)N2CCc2cc(C(F)(F)F)cc(C(F)(F)F)c2)cc1	-	-	-	-	-	-
COc1ccccc1N1CCN(C(=O)c2sc3nc(C)nc(N4CCN(c5ccccn5)CC4)c3c2C)CC1	-	-	-	-	-	-
Cc1cccc(-c2nc(CN3CCCC(C(=O)NC4CCCC4)C3)c(C)o2)c1 (centres undefined)	-	-	-	-	-	-
CC/C(=C\C1CCCCC1)C(NP(=O)(c1ccccc1)c1ccccc1)c1ccccc1 (centres undefined)	-	-	-	-	59	-
CN(C(=O)CSc1nc2ccccc2n1C)C1CCS(=O)(=O)C1 (centres undefined)	-	-	-	-	68	-
C[C@@H]1CN([C@H](C)CO)C(=O)CCCn2cc(nn2)CO[C@H]1CN(C)C(=O)Nc1ccccc1C(F)(F)F	-	.	-	-	-	-
O=C(CC[C@H]1O[C@@H](n2cnc3c(NC(=O)c4ccccc4)ncnc32)[C@H](O)[C@@H]1O)NCc1ccc(OC(F)(F)F)cc1	-	.	.	-	-	-
COc1ccc(NC(=O)/C(Cl)=C(/Cl)S(=O)Cc2ccc(Cl)cc2)cn1 (centres undefined)	96	94	78	-88	104	87
CCCCCCNC(=O)OC12CN(C(=O)OC(C)C)N(C(=O)OC(C)C)CC1(O)CN(S(=O)(=O)c1ccc(C)cc1)C2 (centres undefined)	-	.	-	-	84	-
Cc1nn(C)cc1CN(C)Cc1ccc(OCC(O)CN2CCCCC2)cc1 (centres undefined)	-	-	-	-	-	-
c1ccc(-c2noc(-c3ccno3)n2)nc1	-	-	-	-	-	-
Cc1c(C(=O)NCc2ccccc2C(F)(F)F)sc(=O)n1Cc1ccccc1C#N	-	.	.	-	-	-
CNC(=O)c1cc(Oc2ccc(NC(=O)Nc3ccc(Cl)c(C(F)(F)F)c3)cc2)ccn1	-	-	68.3	-	-	74.7
Cc1ccc(S(=O)(=O)/N=C2\C=C(Nc3ccc(O)cc3)C(=O)c3ccccc32)cc1	97	99	88	-80	105	83
Cc1ccc2c(n1)sc1c(-c3ccc(Br)cc3)c(C#N)c(N)nc12	-	-	-	-	56	-
CCn1c(/C=C/Nc2ccccc2)[n+](CC)c2ccc(Cl)cc21	-	-	-	-	-	-
CC1=C(C(=O)N(C(C)C)C(C)C)CC(CC(=O)NCc2ccco2)C(=O)N1CCC1=CCCCC1 (centres undefined)	-	.	.	-	-	-
NC(c1csc(NC(=O)Nc2cccc(Cl)c2)n1)C1CCCCC1 (centres undefined)	-	.	.	-	92	-
COCCNC(=O)C1CCCN(C(=O)COc2ccc(Cl)cc2Cl)CC1 (centres undefined)	-	.	.	-	-	-
CCc1nc(N)c(C#N)c(-c2ccc(F)cc2)c1C	-	-	-	-	-	-
Cc1cc(C)c(C(=O)COC(=O)c2cccc(S(=O)(=O)N3CCOCC3)c2)cc1C	-	.	-	-	-	-
CC1(C(=O)NS(=O)(=O)c2cccc(C#N)c2)CCN1C(=O)c1ccc(C2CCCCC2)cc1 (centres undefined)	-	.	.	-	-	-
COc1ccc(S(=O)(=O)N2CCC3CC2c2c(-c4ccc(C(F)(F)F)cc4)cccc23)cc1 (centres undefined)	-	.	.	-	-	-
Cc1cc(O)ccc1N/C=C/c1onc(C)c1[N+](=O)[O-]	-	-	-	-52.0	-	-
CCCc1nc2c(C)cc(Br)cn2c1Cc1ccc(OC)cc1C	-	.	.	-	-	-
CCn1c2ccccc2c2nc3ccccc3nc21	-	-	-	-	-	-
